Our source for the Potency, outcome and max activation values is PubChem BioAssay (Tox21).

Where “and” joins values, the source holds several entries; their conditions need not be identical. Equal values may be shown once. Unmarked numbers belong to inactive results. Records with an inconclusive call do not appear. Calls of active or inactive are those of the source. Unless noted, the call rests on the fitted dose curve; in most records, active means well fitted curve in the direction sought with a large enough effect in the repeat runs; inconclusive means weak or mixed curves; inactive means no such curve, though single readings can be large; an effect the other way counts as inactive or inconclusive.

Experiment [1] in a line: qHTS assay for small molecules that induce genotoxicity in human embryonic kidney cells expressing luciferase-tagged ATAD5 - cell viability (AID 651634; calls by dose curve; further: nearly all actives have a fitted effect of over 25% in size; further: potency means the concentration at half of the fitted maximal effect). The procedure, abridged:
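15.5 hr compound or vehicle exposure of HEK293T cells expressing luciferase-tagged ATAD5 at 37C; live-cell protease activity is read by fluorescence after 30 min of CellTiter-Fluor.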
For orientation: In qHTS, concentration-response curves come from the screen itself.

The nature of experiment [2]: qHTS assay for small molecule disruptors of the mitochondrial membrane potential - cell viability (AID 720634; calls by dose curve; further: nearly all actives have a fitted effect of over 20% in size; further: potency means the concentration at half of the fitted maximal effect). The procedure, abridged:
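In this qHTS format, HepG2 cells plated overnight were pinned with compound, incubated 1 hr, and assayed for ATP luminescence with CellTiter-Glo after m-MPI dye addition.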

Experiment [3] is described as follows: qHTS assay to test for compound auto fluorescence at 535 nm (green) in HepG2 cells (AID 720675).
The nature of experiment [4]: qHTS assay to test for compound auto fluorescence at 535 nm (green) in HEK293 cells (AID 720680).
A short description of experiment [5]: qHTS assay to test for compound auto fluorescence at 460 nm (blue) in HEK293 cell free culture (AID 720681). In short, it runs like this: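 Compounds were added to cell-free DMEM with 10% FBS and fluorescence read directly. The blue channel used 405 nm excitation and 460 nm emission, with triamterene as the reference fluorophore.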
Experiment [6] is described as follows: qHTS assay to test for compound auto fluorescence at 535 nm (green) in HEK293 cell free culture (AID 720682). In short, it runs like this:
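Green-label autofluorescence (485 nm excitation, 535 nm emission) measured on compound added to cell-free culture medium (DMEM, 10% FBS). Output is expressed relative to fluorescein.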

A short description of experiment [7]: qHTS assay to test for compound auto fluorescence at 590 nm (red) in HEK293 cell free culture (AID 720683). In short, it runs like this: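 Cell-free wells of DMEM with 10% FBS received compound, and intrinsic fluorescence was read at excitation/emission 540/590 nm. Values expressed as equivalence to Rose Bengal sodium.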
A short description of experiment [8]: qHTS assay to test for compound auto fluorescence at 590 nm (red) in HepG2 cell free culture (AID 720684). In short, it runs like this:
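Auto fluorescence equivalency versus Rose Bengal sodium, red channel Ex/Em 540/590 nm; compounds in cell-free MEM/10% FBS; DMSO vehicle control.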

Experiment [9] is described as follows: qHTS assay to test for compound auto fluorescence at 460 nm (blue) in HepG2 cell free culture (AID 720685). The procedure, abridged:
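Cell-free plates of MEM plus 10% FBS received 23 nL compound or DMSO vehicle; blue-channel (405/460 nm) intensity scored against triamterene as reference fluorophore.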

Experiment [10] is described as follows: qHTS assay to test for compound auto fluorescence at 535 nm (green) in HepG2 cell free culture (AID 720686).
Experiment [11] can be described thus: qHTS assay to identify small molecule antagonists of the androgen receptor (AR) signaling pathway using the MDA cell line - cell viability counter screen (AID 743041; further: nearly all actives have a fitted effect of over 45% in size; further: potency means the concentration at half of the fitted maximal effect). The procedure, abridged:
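Compound exposure lasted 16 h at 37C in MDA-kb2 AR-luc cells stimulated with R1881. Protease-based CellTiter-Fluor reagent was applied for the final 30 min and fluorescence measured.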

The test system of experiment [12] is thyroid hormone receptor (rat, GH3 cells). Put plainly: qHTS assay to identify small molecule agonists of the thyroid receptor (TR) signaling pathway (AID 743066; calls by dose curve).
Experiment [13] in a line: qHTS assay to identify small molecule antagonists of the estrogen receptor alpha (ER-alpha) signaling pathway - cell viability counter screen (AID 743074; calls by dose curve;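 further: HEK293 cells carrying ER-alpha-UAS-bla reporter stimulated with 17beta-estradiol; nearly all actives have a fitted effect of over 45% in size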; further: potency means the concentration at half of the fitted maximal effect).
A short description of experiment [14]: qHTS assay to identify small molecule antagonists of the estrogen receptor alpha (ER-alpha) signaling pathway using the BG1 cell line - cell viability counter screen (AID 743081).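 Further: compound given together with 17beta-estradiol as the ER stimulus; series mostly up to about 70 µM; nearly all actives have a fitted effect of over 45% in size.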
For a further experiment, the target named is Aromatase (Homo sapiens) (UniProt P11511). Put plainly: qHTS assay to identify aromatase inhibitors (AID 743083). Further: nearly all actives have a fitted effect of over 55% in size. Further: potency means the concentration at half of the fitted maximal effect.
The nature of experiment [15]: qHTS assay to identify aromatase inhibitors - cell viability counter screen (AID 743084).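 Further: cells stimulated with testosterone during compound exposure; nearly all actives have a fitted effect of over 55% in size.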 Further: potency means the concentration at half of the fitted maximal effect.
For experiment [16], the target named is Aryl hydrocarbon receptor (Homo sapiens) (UniProt P35869). Put plainly: qHTS assay to identify small molecule that activate the aryl hydrocarbon receptor (AhR) signaling pathway (AID 743085).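 Further: HG2L7.5c1 human HepG2 liver cells with stably integrated DRE-driven firefly reporter; series mostly up to about 70 µM; nearly all actives have a fitted effect of over 15% in size.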 The procedure, abridged: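 HepG2 cells stably carrying a 20-DRE firefly luciferase reporter (HG2L7.5c1) treated with compound for 24 hr at 37C. Luciferase read by ONE-Glo luminescence, with CellTiter-Fluor viability read first.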

Experiment [17] is described as follows: qHTS assay to identify small molecule that activate the aryl hydrocarbon receptor (AhR) signaling pathway - cell viability counter screen (AID 743086). Further: nearly all actives have a fitted effect of over 45% in size. Further: potency means the concentration at half of the fitted maximal effect. In short, it runs like this:
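HepG2-AhR-luc (HG2L7.5c1) cells, 4000/well, treated 24 h at 37 C with compound; viability measured as CellTiter-Fluor fluorescence after 30 min in the same wells as the luciferase read.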

A short description of experiment [18]: qHTS assay to identify small molecule phospholipidosis (PLD) inducers (AID 1259344; active means well fitted curve in the direction sought with a large enough effect; an effect the other way counts as inactive or inconclusive). The procedure, abridged: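 Image-based: LipidTOX Red pit count/intensity per well and per cell; HepG2, 24 h compound at 37 C, PFA fixation, Hoechst counterstain.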
In experiment [19] the target is Nuclear receptor subfamily 1 group I member 2 (Rattus norvegicus) (UniProt Q9R1A7). Put plainly: Rat pregnane X receptor (rPXR) activation by small molecules, qHTS assay (AID 1346983). Further: nearly all actives have a fitted effect of over 20% in size. Conditions: rPXR luciferase reporter cells, One-Glo luminescence, 24 h; max activation: active compounds read high. In short, it runs like this: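 Cell-based rPXR activation assay: rPXR cells, 2,000 per well, rested 5hr at 37 C, then exposed to compounds in DMSO for 24 hr at 37 C. Luciferase activity read by One-Glo luminescence after 30 min at room temperature.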
On the % scale 0 is the no-effect control and ±100 the full control effect.

Chain of Nuclear receptor subfamily 1 group I member 2 (Rattus norvegicus) (Q9R1A7 whole entry, looked up): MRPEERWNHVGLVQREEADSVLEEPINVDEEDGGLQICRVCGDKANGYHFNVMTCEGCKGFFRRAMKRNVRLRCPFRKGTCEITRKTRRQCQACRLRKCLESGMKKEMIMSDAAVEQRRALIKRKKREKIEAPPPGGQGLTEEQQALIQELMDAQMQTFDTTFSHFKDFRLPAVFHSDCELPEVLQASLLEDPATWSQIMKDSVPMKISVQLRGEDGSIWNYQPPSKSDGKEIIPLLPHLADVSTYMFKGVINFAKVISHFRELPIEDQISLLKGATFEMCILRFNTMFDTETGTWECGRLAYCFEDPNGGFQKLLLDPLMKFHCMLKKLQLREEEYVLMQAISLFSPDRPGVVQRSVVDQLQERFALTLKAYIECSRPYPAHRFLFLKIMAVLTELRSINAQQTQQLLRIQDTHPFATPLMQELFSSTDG
Chain of Aryl hydrocarbon receptor (Homo sapiens) (P35869 whole entry, looked up): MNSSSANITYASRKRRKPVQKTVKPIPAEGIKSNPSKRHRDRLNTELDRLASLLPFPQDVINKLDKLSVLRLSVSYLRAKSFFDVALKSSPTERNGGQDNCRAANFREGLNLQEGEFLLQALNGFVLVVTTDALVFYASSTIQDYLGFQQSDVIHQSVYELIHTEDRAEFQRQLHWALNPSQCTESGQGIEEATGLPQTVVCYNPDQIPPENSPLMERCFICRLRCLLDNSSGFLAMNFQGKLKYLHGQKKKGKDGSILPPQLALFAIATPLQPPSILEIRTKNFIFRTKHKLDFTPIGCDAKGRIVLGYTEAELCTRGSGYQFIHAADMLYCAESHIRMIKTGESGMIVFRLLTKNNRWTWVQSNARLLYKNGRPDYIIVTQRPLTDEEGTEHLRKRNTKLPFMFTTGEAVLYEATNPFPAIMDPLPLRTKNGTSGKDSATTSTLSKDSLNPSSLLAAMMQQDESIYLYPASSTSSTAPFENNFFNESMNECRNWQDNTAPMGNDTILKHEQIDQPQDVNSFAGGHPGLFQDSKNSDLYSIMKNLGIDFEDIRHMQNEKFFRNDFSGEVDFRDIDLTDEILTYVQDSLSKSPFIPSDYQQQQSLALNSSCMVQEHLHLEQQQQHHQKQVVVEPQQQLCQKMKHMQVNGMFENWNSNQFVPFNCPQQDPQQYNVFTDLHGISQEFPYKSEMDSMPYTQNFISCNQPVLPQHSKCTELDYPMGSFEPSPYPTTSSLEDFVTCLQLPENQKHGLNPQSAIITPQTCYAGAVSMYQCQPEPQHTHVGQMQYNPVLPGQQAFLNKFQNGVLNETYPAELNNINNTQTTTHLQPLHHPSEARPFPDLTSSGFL
Chain of Aromatase (Homo sapiens) (P11511 whole entry, looked up): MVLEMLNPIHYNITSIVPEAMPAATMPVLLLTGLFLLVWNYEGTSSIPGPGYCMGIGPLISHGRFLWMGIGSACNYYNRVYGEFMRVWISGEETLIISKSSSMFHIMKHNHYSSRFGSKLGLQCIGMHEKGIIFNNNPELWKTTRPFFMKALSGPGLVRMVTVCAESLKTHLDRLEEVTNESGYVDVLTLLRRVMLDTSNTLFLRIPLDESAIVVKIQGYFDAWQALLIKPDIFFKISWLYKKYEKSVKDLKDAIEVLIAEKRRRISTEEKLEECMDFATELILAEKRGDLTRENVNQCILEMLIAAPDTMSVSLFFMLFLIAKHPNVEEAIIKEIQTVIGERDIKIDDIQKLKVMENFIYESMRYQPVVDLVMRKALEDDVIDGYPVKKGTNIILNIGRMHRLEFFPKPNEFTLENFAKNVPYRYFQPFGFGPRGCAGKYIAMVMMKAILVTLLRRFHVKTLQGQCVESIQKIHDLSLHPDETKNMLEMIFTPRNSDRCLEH

Turning to `C[N+]1([O-])[C@@H]2CC(OC(=O)[C@H](CO)c3ccccc3)C[C@H]1[C@@H]1O[C@@H]12` (stereo not given in full), the Potency entry in experiment [1], in experiment [2], in experiment [3], in experiment [4], in [5] and in [6] was “inactive” in each case. Further, the Potency result in experiment [9], in experiment [10], in [11], in [12], in experiment [13] and in [14] was “inactive” in each case. For the same compound, the Potency result (with Aromatase (Homo sapiens); in [15]; in experiment [16]; in experiment [17]; in experiment [18]) was “inactive” each time. Besides, the compound was called inactive in experiment [7] and in experiment [8]. The max activation in experiment [19] is 6.47% and -0.453%.

For `OC(c1ccccc1)(c1ccccc1)C1CN2CCC1CC2` (stereo not given), the Potency entry in experiment [1], in experiment [2], in experiment [3], in experiment [4], in experiment [5] and in [6] was “inactive” throughout. For the same compound, the Potency entry in experiment [9], in [10], in [11], in [12], in experiment [13] and in experiment [14] was “inactive” in each case. Also, the Potency result (with Aromatase (Homo sapiens); in experiment [15]; in experiment [16]; in experiment [17]; in [18]) was “inactive” each time. Further, the compound was called inactive in experiment [7] and in experiment [8]. The max activation in experiment [19] is 17.5%.

As for `CCCCC[C@@H](O)C1C(=O)OC(C)[C@H](O)/C=C/C=C/C=C/C=C/C=C(\C)C(O)C(O)C(O)C[C@H](O)C[C@H](O)C[C@H](O)C[C@H](O)C[C@@H]1O` (stereo not given in full), the Potency entry in [1], in experiment [2], in [3], in experiment [4], in experiment [5] and in experiment [6] was “inactive” each time. The Potency entry in experiment [9], in experiment [10], in [11], in experiment [12], in experiment [13] and in experiment [14] was “inactive” each time. For the same compound, the Potency result (with Aromatase (Homo sapiens); in experiment [15]; in [16]; in [17]; in experiment [18]) was “inactive” throughout. For the same compound, the compound was called inactive in experiment [7] and in experiment [8]. Besides, in [19], the max activation is 0.909%.

For `O=C(CS(=O)C(c1ccccc1)c1ccccc1)NO` (stereo not given), the Potency result in [1], in experiment [2], in [3], in [4], in [5] and in experiment [6] was “inactive” throughout. Also, the Potency entry in [9], in [10], in experiment [11], in experiment [12], in experiment [13] and in [14] was “inactive” each time. Further, the Potency result (with Aromatase (Homo sapiens); in experiment [15]; in experiment [16]; in experiment [18]) was “inactive” throughout. Also, the outcome in experiment [7] and in experiment [8] was inactive. Moreover, in experiment [19], the max activation is -2.68%.

With `C[C@H]1CC[C@]2(NC1)O[C@H]1C[C@H]3[C@@H]4CC[C@H]5C[C@@H](O[C@@H]6O[C@H](CO)[C@H](O[C@@H]7O[C@H](CO)[C@@H](O)[C@H](O[C@@H]8OC[C@@H](O)[C@H](O)[C@H]8O)[C@H]7O[C@@H]7O[C@H](CO)[C@@H](O)[C@H](O)[C@H]7O)[C@H](O)[C@H]6O)CC[C@]5(C)[C@H]4CC[C@]3(C)[C@H]1[C@@H]2C`, the Potency was 7.5 µM (active) in experiment [1]; 3.35 µM (active) in [2]; 6.68 µM (active) in [11]; 10.7 µM (active) in experiment [13]; 3.35 µM (active) with Aromatase (Homo sapiens); 5.96 µM (active) in experiment [15]. Moreover, the Potency in experiment [17] is 5.96 µM (active). Besides, the Potency result in experiment [3], in [4], in experiment [5], in [6], in experiment [9] and in [16] was “inactive” in each case. For the same compound, in experiment [18], the Potency entry is “inactive”. For the same compound, the call in experiment [7] and in [8] was inactive. In experiment [19], the max activation is -24.3%.

Regarding `CC(=O)O[C@H]1C[C@H](O[C@H]2[C@@H](O)C[C@H](O[C@H]3[C@@H](O)C[C@H](OC4CC[C@@]5(C)[C@H](CC[C@@H]6[C@@H]5CC[C@]5(C)[C@@H](C7=CC(=O)OC7)CC[C@]65O)C4)O[C@@H]3C)O[C@@H]2C)O[C@H](C)[C@H]1O[C@@H]1O[C@H](CO)[C@@H](O)[C@H](O)[C@H]1O` (stereo not given in full), the Potency is 0.298 µM (active) in [1] and 0.0674 µM (active) in experiment [13]. Besides, the Potency entry in [2], in experiment [3], in experiment [4], in [5], in experiment [6] and in experiment [9] was “inactive” throughout. The Potency result (in experiment [10]; in [12]; in experiment [14]; in the experiment with Aromatase (Homo sapiens); in [15]; in experiment [16]) was “inactive” in each case. Also, the Potency entry in experiment [17] and in experiment [18] was “inactive” each time. Besides, the outcome in experiment [7] and in [8] was inactive. For the same compound, the max activation in experiment [19] is -3.5%.
